From PubChem BioAssay (NCATS)
Inconclusive results are not listed. Where a call stands in place of a potency, no number is given. Calls of active or inactive are those of the source. The call rests on the fitted dose curve; in most records, active means well fitted curve in the direction sought with a large enough effect; inconclusive means small, poorly fitted or top-dose-only effect, or another doubt; inactive means no such curve, though single readings can be large; an effect the other way counts as inactive or inconclusive.

Experiments:
[1] = SW1088 Cancer Cell Toxicity qHTS against the NCATS CANVASS Library (AID 1347350); further: nearly all actives have a fitted effect of over 75% in size; further: potency means the concentration at half of the fitted maximal effect
In short: (§1)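 Viability was assessed by adding CellTiter-Glo reagent to treated cultures and reading luminescence after 15min at room temperature. Treatment lasted 72 h at 37 degrees C/5% CO2, using an 11-point series on 1000 cells/well.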

[2] = U-118MG Cancer Cell Toxicity qHTS against the NCATS CANVASS Library (AID 1347351); further: potency means the concentration at half of the fitted maximal effect
In short: as §1

[3] = COV-362 Cancer Cell Toxicity qHTS against the NCATS CANVASS Library (AID 1347352); further: potency means the concentration at half of the fitted maximal effect
In short: (§2)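 Toxicity was measured as CellTiter-Glo luminescence after 72 h exposure to an 11-point compound series. Compound was added to 1000 cells/well 4 h after seeding.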

[4] = A2780 Cisplatin Sensitive Ovarian Cancer Cell Toxicity qHTS against the NCATS CANVASS Library (AID 1347353); further: nearly all actives have a fitted effect of over 60% in size; further: potency means the concentration at half of the fitted maximal effect
In short: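 Cisplatin-sensitive A2780 ovarian cells (750/well) received compound in 11 concentrations, and were incubated 72 h at 37 °C. ATP content was measured by ATPLite luminescence; bortezomib served as control.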

[5] = HEK-293 Cancer Cell Toxicity qHTS against the NCATS CANVASS Library (AID 1347355); further: nearly all actives have a fitted effect of over 65% in size; further: potency means the concentration at half of the fitted maximal effect
In short: as §2

[6] = system: NAD(P)H diaphorase (Clostridium kluyveri); assay: Diaphorse counterscreen qHTS: Assay Interference Panel against the NCATS CANVASS Library (AID 1347362)
In short: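 Counterscreen for coupling-enzyme interference: resorufin fluorescence from resazurin/NADH turnover, read after 5 min at room temperature. Compounds were tested over an 11-point series after 15 min dark preincubation with diaphorase in PBS-Tween.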

[7] = SDT Cancer Cell Toxicity qHTS against the NCATS CANVASS Library (AID 1347365); further: nearly all actives have a fitted effect of over 60% in size; further: potency means the concentration at half of the fitted maximal effect
In short: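 Cytotoxicity taken from CellTiterGlo ATP luminescence after 72 hr at 37C, 5% CO2. Canine glioma line SDT, 500 cells/well, treated at 11 concentrations; bortezomib dose series as control.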

[8] = G06 Cancer Cell Toxicity qHTS against the NCATS CANVASS Library (AID 1347368); further: nearly all actives have a fitted effect of over 60% in size; further: potency means the concentration at half of the fitted maximal effect
In short: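 Viability measured by CellTiterGlo ATP luminescence after 72 hr at 37C, 5% CO2. Canine G06 glioma cells plated at 500/well. Compounds tested as 11-point qHTS titrations.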

[9] = target: Nuclear receptor subfamily 1 group I member 3 (Homo sapiens) (UniProt Q14994); assay: qHTS for Constitutive Androstane Receptor (CAR) Antagonist screened against the NCATS CANVASS Library (AID 1347372); further: potency means the concentration at half of the fitted maximal effect
Chain of Nuclear receptor subfamily 1 group I member 3 (Homo sapiens) (Q14994 whole entry, looked up): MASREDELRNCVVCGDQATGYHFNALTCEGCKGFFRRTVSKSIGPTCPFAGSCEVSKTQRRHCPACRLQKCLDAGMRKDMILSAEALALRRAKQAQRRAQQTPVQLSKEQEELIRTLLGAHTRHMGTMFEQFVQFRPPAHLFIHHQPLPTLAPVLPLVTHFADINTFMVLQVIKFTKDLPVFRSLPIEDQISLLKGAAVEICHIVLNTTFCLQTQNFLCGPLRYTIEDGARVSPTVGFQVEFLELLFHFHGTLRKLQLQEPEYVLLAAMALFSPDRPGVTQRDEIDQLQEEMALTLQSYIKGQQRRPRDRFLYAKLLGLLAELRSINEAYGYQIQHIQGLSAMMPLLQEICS
In short: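 Antagonist mode: compound added alongside 50 nM CITCO to HepG2-hCAR-CYP2B6 reporter cells, 24hr at 37C. Viability by CellTiter-Fluor fluorescence, then CAR-driven luciferase by ONE-Glo luminescence.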

[10] = qHTS for Hypoxia signaling pathway (HIF-1) antagonists against the NCATS CANVASS Library (AID 1347374); further: nearly all actives have a fitted effect of over 60% in size; further: potency means the concentration at half of the fitted maximal effect
In short: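 Antagonism scored as loss of CoCl2-driven (60 uM stock added) HRE beta-lactamase signal, read by CCF4 FRET at 460/530 nm. Compounds were tested in an 11-point series on ME-180 reporter cells for 17 hrs at 37C, with parallel CellTiter-Glo cytotoxicity.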

[11] = qHTS for Hypoxia signaling pathway (HIF-1) agonists against the NCATS CANVASS Library (AID 1347375)
In short: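 Beta-lactamase reporter under HRE control in ME-180 cells; compounds (11-point qHTS series) added after 5 hrs plating, then 17 hrs at 37C. FRET substrate read after 2 hr; same-well CellTiter-Glo luminescence gave viability and normalization.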

[12] = qHTS for H2AX Agonists against the NCATS CANVASS Library (AID 1347378);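 further: phospho-H2AX S139 level in CHO-K1 lysates by TR-FRET emission ratio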
In short: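 Following overnight seeding, CHO-K1 cells are incubated with a concentration series of compound for 3 hr at 37C (final DMSO 0.76%). Cells are then lysed, detection antibodies added, and emission ratio 665/620 nm recorded after 24 hr at room temperature.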

[13] = qHTS for Activators of p53 Stress Response Pathway screened against the NCATS CANVASS Library (AID 1347388)
In short: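 Beta-lactamase reporter driven by p53 response elements in HCT-116 cells, read as the 460 nm/530 nm emission ratio after CCF4 loading, following 16 h of exposure to an 11-point series. Cell viability was measured in the same wells by CellTiter-Glo luminescence.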

[14] = qHTS assay for small molecule disruptors of mitochondrial membrane potential screened against the NCATS CANVASS Library (AID 1347389); further: nearly all actives have a fitted effect of over 60% in size; further: potency means the concentration at half of the fitted maximal effect
In short: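 Mitochondrial membrane potential in HepG2: 1 h compound treatment (11-point concentration series), 30 min m-MPI dye at 37C, then dual fluorescence of J-aggregates (ex 540/em 590) and monomers (ex 490/em 535); lower red/green ratio indicates depolarization.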

[15] = Secretion counterscreen for inhibitors of the SERCaMP assay screened against the NCATS CANVASS Library (AID 1347390);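 further: light from luciferase secreted into medium read as a measure of general secretion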; further: potency means the concentration at half of the fitted maximal effect
In short: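 Counterscreen identifying compounds that disrupt secretion, using SH-SY5Y cells with a constitutively secreted Gaussia luciferase reporter. A 20 h compound exposure (top 77 uM) precedes luminescent detection with coelenterazine.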

[16] = qHTS for activators of Nrf2/ARE signaling pathway screened against the NCATS CANVASS Library (AID 1347391); further: nearly all actives have a fitted effect of over 60% in size; further: potency means the concentration at half of the fitted maximal effect
In short: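 Eleven-point qHTS, 16 h treatment of HepG2 cells carrying an ARE-driven beta-lactamase reporter; CCF4 ratio read (405 nm excitation, 460 and 530 nm emission), with CellTiter-Glo ATP luminescence for viability.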

[17] = qHTS for inhibitors of ER calcium dysfunction: SERCaMP assay screened against the NCATS CANVASS Library (AID 1347393); further: nearly all actives have a fitted effect of over 40% in size; further: potency means the concentration at half of the fitted maximal effect
In short: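 Thapsigargin-induced ER calcium depletion drives GLuc-SERCaMP secretion from SH-SY5Y cells; compounds given 16 h beforehand were scored by lowered coelenterazine luminescence after 4 h challenge.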

[18] = qHTS for inhibitors of Wild type Zika virus screened against the NCATS CANVASS Library (AID 1347396);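 further: ATP luminescence of surviving cells so rescue from viral cell killing; series mostly up to about 46 µM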
In short: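 Using ATP-based luminescence (CellTiter Glo), this screen scores rescue of Vero 766 cells from wild-type Zika killing at 72 h post-infection. Compounds are tested in a concentration series.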

[19] = Redox Reaction Profiling qHTS: Assay Interference Panel against the NCATS CANVASS Library (AID 1347401)
In short: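 Redox-cycling liability assessed as DTT-driven conversion of resazurin (5 uM, with 200 uM DTT, HEPES pH 7.3) to fluorescent resorufin. Fluorescence at 525/598 nm measured initially and after 15 min dark incubation.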

[20] = UWB1.289-WTBRCA1 Cancer Cell Toxicity qHTS against the NCATS CANVASS Library (AID 1347354); further: potency means the concentration at half of the fitted maximal effect
In short: as §2

Row | SMILES | Potency [1] | Potency [2] | Potency [3] | Potency [4] | Potency [5] | Potency [6] | Potency [7] | Potency [8] | Potency [9] | Potency [10] | Potency [11] | Potency [12] | Potency [13] | Potency [14] | Potency [15] | Potency [16] | Potency [17] | Potency [18] | Potency [19] | Potency [20]
1 | Oc1ccc(/C=C2/c3cc(O)cc(O)c3C(c3ccc(O)cc3)[C@H]2c2cc(O)cc(O)c2)cc1 (some centres not stated) | inactive | inactive | inactive | inactive | inactive | inactive | inactive | inactive | inactive | inactive | inactive | inactive | inactive | inactive | inactive | inactive | inactive | inactive | inactive | 
2 | CC(C)=CCC[C@@H](C)[C@@H]1CC[C@@]2(C)C[C@H]3C(C)=CC(=O)[C@@H]3/C(C=O)=C\C[C@H]12 | 2.66 µM (active) | 7.49 µM (active) | 11.8 µM (active) | 3.72 µM (active) | 9.35 µM (active) | inactive |  | 16.6 µM (active) |  |  |  | inactive |  |  |  | inactive | inactive |  |  | 10.6 µM (active)
3 | C=C1C[C@@]23C=CC(=O)[C@@](C)(CCC(=O)Nc4c(O)ccc(C(=O)O)c4O)C2C[C@@H]1CC3 (some centres not stated) | inactive | inactive | inactive | inactive | inactive | inactive | inactive |  | inactive |  | inactive | inactive | inactive | inactive | inactive | 18.6 µM (active) | inactive | inactive | inactive | inactive
4 | O=c1cc(-c2ccc(O)c(O[C@@H]3O[C@H](CO)[C@@H](O)[C@H](O)[C@H]3O)c2)oc2cc(O[C@@H]3O[C@H](CO)[C@@H](O)[C@H](O)[C@H]3O)cc(O)c12 | inactive | inactive | inactive |  | inactive |  |  |  | inactive | inactive | inactive | inactive | inactive | inactive | inactive | inactive | inactive | inactive | inactive | inactive
5 | CN1C(=O)C2C(N=CN2C)N(C)C1=O (configuration not stated) | inactive |  | inactive | inactive | inactive | inactive | inactive | inactive | inactive | inactive | inactive | inactive | inactive | inactive | inactive | inactive | inactive | inactive | inactive | inactive
6 | CCCCCC[C@H](CCCCC[C@@H](O)C(N)=O)OC(=O)[C@@H]1CC=CN1C(=O)c1ccccc1O |  | inactive | inactive |  | inactive |  |  |  | inactive | inactive | inactive | inactive | inactive | inactive | inactive | inactive | inactive | inactive | inactive | 
7 | O=C1CC(c2cc(O)cc(O)c2)Oc2cc(O)ccc21 (configuration not stated) | inactive | inactive | inactive | 3.72 µM (active) |  |  |  |  | inactive | inactive | inactive |  | inactive | 7.41 µM (active) |  |  | 8.6 µM (active) | inactive | inactive | inactive
8 | C[C@@H](O)[C@H]1OC(=O)C=C2[C@]3(C)[C@H]4[C@H](OC(=O)[C@@]4(C)[C@@H](O)[C@H]4O[C@H]43)[C@H]3O[C@@]231 |  |  | 1.88 µM (active) | 0.833 µM (active) | 1.48 µM (active) | inactive | 1.18 µM (active) | 1.48 µM (active) | 5.24 µM (active) | 1.49 µM (active) | inactive |  |  | inactive | 3.84 µM (active) |  | inactive |  | inactive | 
9 | C/C=C1/CC[C@@H]2c3[nH]c4ccccc4c3CCN2C1 | inactive | inactive | inactive | inactive |  | inactive | inactive | inactive | inactive | inactive | inactive | inactive | inactive | inactive | inactive |  | 19.3 µM (active) | inactive | inactive | inactive
10 | C=C(C)C(=O)O[C@H]1C[C@H](C)[C@@H](OC(C)=O)CC[C@@]2(C)O[C@@H]2[C@H]2OC(=O)C(COC(C)=O)=C12 | 8.41 µM (active) |  | inactive | 0.833 µM (active) | 3.72 µM (active) | inactive | 6.62 µM (active) | 2.64 µM (active) |  |  |  | inactive |  | inactive | 17.2 µM (active) |  | 0.86 µM (active) |  | inactive | 7.47 µM (active)
11 | C[C@@H]1O[C@@H](Oc2c(-c3ccc(O)cc3)oc3cc(O)cc(O)c3c2=O)[C@H](O)[C@H](O)[C@H]1O | inactive | inactive | inactive | inactive | inactive |  | inactive | inactive | inactive |  |  | inactive |  | inactive | inactive | inactive | inactive | inactive | inactive | inactive
12 | C/C(=C\[C@H](C)C(=O)CCCC1CC(=O)NC(=O)C1)C(O)[C@@H](C)[C@H](O)C/C=C/CC/C=C/C(=O)O (some centres not stated) |  | inactive | inactive | inactive | inactive | inactive | inactive |  | inactive | inactive | inactive | inactive | inactive | inactive | inactive | inactive | inactive | inactive |  | inactive
